Shown are actives, neighbours in structure and some others; about 11% of the full set was active somewhere.
IMPase inh: cell-permeable inhibitors of inositol monophosphatase (IMPase); inhibition (IP1 accumulation), % at 46.1 µM; CHO-M1 cells, IP1 accumulation, HTRF TR-FRET ratio; AID 901; 120,000 tested, under 10 active; P97697; active means well fitted curve in the direction sought with a large enough effect in the signal ratio, not every such curve was filed as active; inconclusive means small, poorly fitted or top-dose-only effect, or a change in a side signal; inactive means no such curve, though single readings can be large or run the other way; the % refers to the signal ratio;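 further: cells stimulated with carbachol in lithium chloride buffer; plate controls were DMSO basal wells for no effect and reference inhibitor wells for full effect; higher means more IMPase inhibition seen as more IP1 and lower FRET ratio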
Target sequence (P97697 whole entry, looked up): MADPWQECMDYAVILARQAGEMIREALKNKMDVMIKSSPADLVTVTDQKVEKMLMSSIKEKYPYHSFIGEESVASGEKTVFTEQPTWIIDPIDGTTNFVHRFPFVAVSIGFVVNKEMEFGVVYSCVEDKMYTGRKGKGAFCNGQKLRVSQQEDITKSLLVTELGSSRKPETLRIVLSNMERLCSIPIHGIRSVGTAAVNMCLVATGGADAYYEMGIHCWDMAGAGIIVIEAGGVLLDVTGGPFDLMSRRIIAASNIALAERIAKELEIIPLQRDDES
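CHO-M1, 2000 cells/well, cultured 16–30 h; cpd up to 46 uM; carbachol (50 uM solution, stimulation buffer w/ 50 mM LiCl, pH 7.4), 30 min 37C; IP-One TR-FRET, 10 min RT; Ex 320/Em 665, 620; Hill-fit AC50.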
HPGD inh: HPGD (human) dehydrogenase inhibition; P15428; purified HPGD, NADH fluorescence kinetic, PGE2 substrate; Potency, µM, inactives show top-dose activity change, negative = inhibition, actives largely listed as inhibitors; 4.3% of 150,000 active; AID 894; further: potency means the concentration at half of the fitted maximal effect
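20 nM HPGD preincubated 15 min at room temperature with compound in 50 mM Tris-HCl pH 8, 0.01% Tween 20. Started with 1 mM NAD+ and 30 uM prostaglandin E2; NADH fluorescence (360/450 nm) read 5 times over 30-s intervals, last minus first.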
PNC inhibitor: blocks assembly of the perinucleolar compartment | activity change (PNC), negative = inhibition, % at 10 µM | PC3M PTB-GFP, PNC prevalence imaging, 16 h; hits give low values | 3.1% of 140,000 active | AID 2417;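 active means readout at or below -70, meaning at least 70% loss of cells showing the perinucleolar compartment, a nuclear body marking cancer cells; inconclusive means readout between -30 and a set limit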;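 further: plate controls were DMSO wells for no effect and camptothecin positive control wells for full effect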
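PC3M cells stably expressing PTB-GFP, 750–1000 cells/well, treated 16 h at 37 °C with compound (23 nl of library stock), in duplicate. After paraformaldehyde fixation and Hoechst stain, imaged at 20x; PNC prevalence scored by image analysis.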
ALDH1A1 block: inhibitors of human aldehyde dehydrogenase 1A1; P00352; Purified ALDH1A1, NADH fluorescence, propionaldehyde substrate; Potency, µM (doses to about 75.3 µM), inactives show at the highest dose activity, negative = inhibition, hits mostly inhibitors; 7.3% of 220,000 active; AID 1030;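 further: potency means the concentration at half of the fitted maximal effect; plate controls were no enzyme wells and a reference inhibitor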
Target sequence (P00352 whole entry, looked up): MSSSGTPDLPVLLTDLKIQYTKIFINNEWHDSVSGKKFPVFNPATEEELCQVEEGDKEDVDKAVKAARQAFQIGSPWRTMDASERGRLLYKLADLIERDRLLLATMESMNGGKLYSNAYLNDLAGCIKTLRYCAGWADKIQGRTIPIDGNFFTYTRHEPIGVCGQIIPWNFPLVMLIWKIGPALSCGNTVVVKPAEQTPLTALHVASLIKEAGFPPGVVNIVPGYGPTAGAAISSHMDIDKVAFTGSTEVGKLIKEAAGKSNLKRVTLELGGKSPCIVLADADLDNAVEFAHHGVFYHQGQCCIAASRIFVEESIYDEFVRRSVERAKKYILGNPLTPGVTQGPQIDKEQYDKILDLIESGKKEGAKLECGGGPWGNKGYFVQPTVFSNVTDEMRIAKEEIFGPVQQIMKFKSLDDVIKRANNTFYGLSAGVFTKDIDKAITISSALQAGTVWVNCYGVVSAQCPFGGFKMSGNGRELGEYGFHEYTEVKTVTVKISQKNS
IMPase Li inh: cell-permeable IMPase inhibitors with lithium potentiation. CHO-M1 cells, IP1 TR-FRET (IP-One), carbachol + lithium. Potency, µM (titrated, usually from 59.4 µM), for the others: top-dose activity, negative = IMPase inhibition, hits mostly inhibitors. 0.35% of 210,000 active; active means well fitted inhibition curve with a large enough effect; inconclusive means small, poorly fitted or top-dose-only effect; inactive means no such curve, though single readings can be large or run the other way;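 further: IP1 builds up when IMPase is blocked and the TR-FRET signal falls; potency means the concentration at half of the fitted maximal effect; plate controls were basal vehicle for no effect and high inhibitor control for full effect; nearly all actives have a fitted effect of over 50% in size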
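IP1 accumulation measured by competitive TR-FRET in lysed CHO-M1 cells after 30 min compound exposure at 37C, with a small lithium addition to potentiate weak responses. Hill-equation AC50 from ratio and donor-channel data.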
* marks the source's active call; other numbers are inactive results; ? = inconclusive; . = no result given; [ ] = remark or other dose. Unless noted, the call rests on the fitted dose curve; in most records, active means well fitted inhibition curve with a large enough effect (not every such curve was filed as active); inconclusive means small, poorly fitted or top-dose-only effect, or another doubt; inactive means no such curve, though single readings can be large or run the other way. Unless noted, on the % scale 0 is the no-effect control and ±100 the full control effect.

SMILES	IMPase inh	HPGD inh	PNC inhibitor	ALDH1A1 block	IMPase Li inh
O=C(NCc1ccccc1)c1nc[nH]c1C(=O)NCc1ccccc1	.	.	.	2.51µM*	14.3%
C[C@H]1Cc2c(-c3ccccc3)nc3c(c2CO1)CN(C(=O)Nc1cccc(C#N)c1)CC3	.	-1.9%	.	-8.0%[13.5 µM]	10.4%
C/C(CCN1CCCCc2nc(C)c(C)cc21)=N\OC[C@@H](C)[C@H](OCc1ccccc1)C(C)C	.	.	.	-5.9%[13.5 µM]	.
c1ccc2c(CSCc3cccc4ccccc34)cccc2c1	.	-5.6%	.	6.6%[13.5 µM]	14.9%
Nc1nc2c(s1)COc1ccccc1-2	.	.	.	22.4µM*	-2.8%
O=C(O)/C=C/C(=O)Nc1ccc(OC(F)(F)Cl)cc1	.	.	.	25.1µM*	-0.8%
COc1ccc(N(C(=O)Cc2cccs2)C(C(=O)NC2CCCCC2)c2cccn2C)cc1OC (configuration not stated)	.	-1.9%	-115.7*	9.1%	2.5%
Cc1cccc(/C=C/C(=O)c2ccc(NC3=NCCCS3)cc2)c1	.	-21.6%	32.9	-11.9%	13.3%
O=Cc1cc([N+](=O)[O-])ccc1N1CCOCC1	.	-3.5%	19.2	?	-4.0%
CC(=O)NC(Cc1c[nH]c2ccccc12)C(=O)OCC(=O)Nc1cc(C)on1 (configuration not stated)	5.2[1.84 µM]	-1.0%	-92.2*	-7.2%	26.6%[38.3 µM]
CC(C)(C)c1[nH]nc2c1C(Cc1ccccc1)C(C#N)=C(N)O2 (configuration not stated)	8.7	-7.7%	?	-4.5%	37.0%[38.3 µM]
CC[C@@H]1OC(=O)[C@H](C)[C@H](O[C@@H]2C[C@](C)(OC)[C@H](O)[C@H](C)O2)[C@H](C)[C@H](O[C@@H]2O[C@@H](C)C[C@@H](N(C)C)[C@@H]2O)[C@](C)(O)C[C@H](C)C(=NOCOCCOC)[C@H](C)[C@H](O)[C@]1(C)O	3.9[20.6 µM]	0.9%	.	-6.9%[20.9 µM]	-5.2%
CCOC(=O)C1=C(C)NC(=S)NC1c1cccc(O)c1 (configuration not stated)	-2.5	?	.	1.12µM*	13.7%
O=C(CSc1nnnn1-c1cccc2c1CCCC2)NC1CCCC1	6.8	?	?	?	8.6%[38.3 µM]
COc1ccc(/C=N/NC(=O)c2cccnc2)cc1COc1ccc([N+](=O)[O-])c(C)c1	.	.	.	10µM*	.
CCCCC/C=C\C[C@@H](O)/C=C/C=C\C/C=C\CCCC(=O)O	.	-3.7%	.	-0.7%	-3.5%
CCN1C(=O)[C@H]2[C@H]3[C@H](O)[C@H](O)C/C(=N/O[C@@H]4O[C@H](COC(C)=O)[C@@H](OC(C)=O)[C@H](OC(C)=O)[C@H]4OC(C)=O)[C@@H]3CC[C@@H]2C1=O	.	.	.	-2.1%[13.5 µM]	.
COc1ccc(CC(=O)Nc2cc(C)on2)cc1OC	6.0	-6.0%	?	1.6%	14.0%[38.3 µM]
Cc1ccc(NC(=O)CSc2nc3ccccc3c3nc4ccccc4n23)cc1	-19.5	-15.2%	-107.5*	-6.2%	8.1%[38.3 µM]
O=C(CSCc1ccccc1)NNC(=S)Nc1cccc(Cl)c1Cl	13.3[1.84 µM]	-9.9%	9.7	3.55µM*	31.0%[38.3 µM]
NNC(=O)c1nc[nH]c1C(=O)Nc1ccccc1[N+](=O)[O-]	.	.	.	0.794µM*	18.2%
CNC(=S)NNC(=O)CSCc1c(Cl)cccc1Cl	.	.	.	-4.2%	.
Brc1cccc(-c2cnc3n2CCCCC3)c1	12.4	?	6.6	-6.0%	14.4%[38.3 µM]
COc1ccc(NC(=O)C2CCN(c3nnnn3-c3ccccc3)CC2)cc1	12.2	-8.0%	?	12.6µM*	2.5%[38.3 µM]
C=CCN1C(c2ccc(OCC)cc2)=CS/C1=C(\C#N)c1nnc2n1CCCCC2	0.3	28.2µM*	?	14.1µM*	32.7%[38.3 µM]
SMILES	IMPase inh	HPGD inh	PNC inhibitor	ALDH1A1 block	IMPase Li inh
Cc1ccc(-n2c(-c3ccncc3)n[nH]c2=S)cc1	.	.	.	-0.5%	0.5%
Cc1cc(C)c(C#N)c(SCCS(=O)(=O)Cc2ccc(Cl)cc2)n1	-3.1	-17.1%	?	5.01µM*	?
CC(C)CNC1=CC(=O)CC(c2ccco2)C1 (configuration not stated)	-1.8	-24.3%	-80.9*	14.1µM*	8.3%[38.3 µM]
COc1ccc(CNCc2ccco2)cc1OCc1ccccc1	2.2	-11.4%	?	11.2µM*	31.4%
Fc1ccc(C(c2ccc(F)cc2)N2CCN(C/C=C\c3ccccc3)CC2)cc1	9.5	-11.9%	.	-0.4%	30.7%
Cc1cccc2cc(CN(Cc3nnnn3C3CCCCC3)C3CCCC3)c3nnnn3c12	.	-2.2%	-15.0	3.16µM*	4.6%
Cc1cccc(NC(=O)CSc2nnc(CNC(=O)c3ccc(S(=O)(=O)N(C)C)cc3)n2-c2ccccc2)c1	.	4.9%	-3.3	7.08µM*	0.1%
CN(C)c1ncc2nc(-c3ccccc3)c(=O)n(Cc3ccc(F)cc3)c2n1	.	.	.	?	0.7%
Cc1ccc(C(=O)CC2(O)C(=O)N(Cc3ccccc3Cl)c3ccccc32)o1 (configuration not stated)	3.7	-21.2%	-17.2	3.55µM*	8.7%[38.3 µM]
CCOc1c(Cl)cc(C(=O)Nc2ccccc2C(=O)O)cc1Cl	4.6	14.1µM*	110.5	?	-8.5%[38.3 µM]
Clc1cccc(-c2cc3nc4c(c(N5CCOCC5)n3n2)CCCC4)c1	4.9	?	15.6	?	23.4%[38.3 µM]
Cn1cccc1C(C(=O)NC1CCCCC1)N(C(=O)Cc1cccs1)C1CC1 (configuration not stated)	5.2	-5.4%	16.5	3.2%	3.4%[38.3 µM]
Cc1oc(-c2ccc3c(c2)OCCO3)cc1C(=O)NCC(=O)O	.	.	.	?	14.7%
CNC(=S)N1N=C(c2ccc(C)cc2)CC1c1ccc(N(C)C)cc1 (configuration not stated)	.	.	.	25.1µM*	6.1%
NC(=O)/C(=N\O)c1ccccc1	-10.2	2.3%	26.9	10.5%	13.9%[38.3 µM]
O=C(CN1C(=O)C(=O)c2ccccc21)OCN1C(=O)c2ccccc2C1=O	.	.	.	3.9%	13.4%
Cc1cn([C@H]2C[C@@H](N=[N+]=[N-])[C@@H](CO)O2)c(=O)[nH]c1=O	.	-9.4%	.	-5.6%	-4.0%
O=C1CCC/C1=C/Nc1ccc(Cl)cc1	.	.	.	-4.8%	4.2%
CC(C)=CC1C(CO)C1(C)C (configuration not stated)	.	-3.9%	.	7.6%	-4.2%
Oc1ccc(C2C(c3ccccc3)=NN=C(c3ccccc3F)N2O)c(O)c1 (configuration not stated)	.	-3.0%	47.8	8.91µM*	-4.7%
CCOc1ccc(-c2csc(Cn3c(CN4CCN(C)CC4)nc4ccccc4c3=O)n2)cc1	-11.4	.	-16.0	14.1µM*	.
C=CCN1C(=O)/C(=C\c2ccc(OC(=O)c3ccco3)c(OC)c2)SC1=S	.	.	.	0.224µM*	1.4%
CC(=O)Nc1ccc(SCC(=O)Nc2cc(C(C)(C)C)nn2-c2ccccc2)cc1	.	-10.0%	-115.1*	13.8%	25.2%
CCOc1ccc(NC(=O)CC(NCc2ccccn2)C(=O)O)cc1 (configuration not stated)	.	.	.	2.2%	-5.8%
Nc1nonc1C(=O)NCCNS(=O)(=O)c1ccc(Br)cc1	3.3	-7.7%	-89.9*	10.2%	-7.9%
CCCCc1cc(=O)oc2cc(O)cc(O)c12	.	.	.	?	-10.5%

Bioassay records (PubChem)
